From ChEMBL document CHEMBL1961873, “Compounds: GSK PKIS; Assays: Nanosyn kinase panel” (2012)
Where “and” joins values, the source holds several entries; their conditions need not be identical. Equal values may be shown once.

Legend:
[1] = target: Platelet-derived growth factor receptor beta (Homo sapiens) (UniProt P09619); conditions: at 1 µM;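 note: each value is a mean percent inhibition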
[2] = target: Tyrosine-protein kinase FRK (Homo sapiens) (UniProt P42685); conditions: at 0.1 µM
[3] = target: Tyrosine-protein kinase FRK (Homo sapiens) (UniProt P42685); conditions: at 1 µM
[4] = target: Protein-tyrosine kinase 2-beta (Homo sapiens) (UniProt Q14289); conditions: at 0.1 µM
Protein-tyrosine kinase 2-beta (Homo sapiens), sequence (Q14289 whole entry, looked up): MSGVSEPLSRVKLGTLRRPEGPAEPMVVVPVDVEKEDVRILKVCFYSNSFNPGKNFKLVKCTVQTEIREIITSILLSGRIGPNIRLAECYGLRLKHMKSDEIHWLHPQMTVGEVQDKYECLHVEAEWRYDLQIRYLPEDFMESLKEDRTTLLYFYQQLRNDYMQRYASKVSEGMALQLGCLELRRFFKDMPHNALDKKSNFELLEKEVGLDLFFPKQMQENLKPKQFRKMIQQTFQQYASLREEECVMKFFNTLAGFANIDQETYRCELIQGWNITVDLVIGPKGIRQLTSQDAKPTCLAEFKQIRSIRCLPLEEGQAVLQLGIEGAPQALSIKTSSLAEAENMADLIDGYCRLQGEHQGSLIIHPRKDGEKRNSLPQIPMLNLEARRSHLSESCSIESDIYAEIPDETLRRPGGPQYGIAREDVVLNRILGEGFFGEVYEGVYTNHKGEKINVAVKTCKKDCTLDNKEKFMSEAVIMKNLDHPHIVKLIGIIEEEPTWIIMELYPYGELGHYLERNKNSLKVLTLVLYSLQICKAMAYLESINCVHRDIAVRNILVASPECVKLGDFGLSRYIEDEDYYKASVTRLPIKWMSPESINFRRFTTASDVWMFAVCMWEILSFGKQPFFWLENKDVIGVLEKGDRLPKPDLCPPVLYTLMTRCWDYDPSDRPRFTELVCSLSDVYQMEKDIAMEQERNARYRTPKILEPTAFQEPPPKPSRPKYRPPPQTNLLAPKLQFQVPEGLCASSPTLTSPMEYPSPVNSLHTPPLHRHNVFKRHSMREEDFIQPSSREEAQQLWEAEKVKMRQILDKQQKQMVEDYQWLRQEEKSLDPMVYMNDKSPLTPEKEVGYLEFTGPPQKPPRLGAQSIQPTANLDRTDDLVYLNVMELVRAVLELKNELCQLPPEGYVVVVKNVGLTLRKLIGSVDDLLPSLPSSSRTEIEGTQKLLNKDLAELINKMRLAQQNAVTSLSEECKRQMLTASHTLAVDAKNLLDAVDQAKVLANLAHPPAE

[5] = target: Protein-tyrosine kinase 2-beta (Homo sapiens) (UniProt Q14289); conditions: at 1 µM
[6] = target: Proto-oncogene tyrosine-protein kinase receptor Ret (Homo sapiens) (UniProt P07949); conditions: at 0.1 µM
[7] = target: Proto-oncogene tyrosine-protein kinase receptor Ret (Homo sapiens) (UniProt P07949); conditions: at 1 µM
[8] = test system: Proto-oncogene tyrosine-protein kinase receptor Ret (Homo sapiens), P07949 [V804L]; conditions: at 0.1 µM
Proto-oncogene tyrosine-protein kinase receptor Ret (Homo sapiens), P07949 [V804L], sequence (P07949 whole entry V804L): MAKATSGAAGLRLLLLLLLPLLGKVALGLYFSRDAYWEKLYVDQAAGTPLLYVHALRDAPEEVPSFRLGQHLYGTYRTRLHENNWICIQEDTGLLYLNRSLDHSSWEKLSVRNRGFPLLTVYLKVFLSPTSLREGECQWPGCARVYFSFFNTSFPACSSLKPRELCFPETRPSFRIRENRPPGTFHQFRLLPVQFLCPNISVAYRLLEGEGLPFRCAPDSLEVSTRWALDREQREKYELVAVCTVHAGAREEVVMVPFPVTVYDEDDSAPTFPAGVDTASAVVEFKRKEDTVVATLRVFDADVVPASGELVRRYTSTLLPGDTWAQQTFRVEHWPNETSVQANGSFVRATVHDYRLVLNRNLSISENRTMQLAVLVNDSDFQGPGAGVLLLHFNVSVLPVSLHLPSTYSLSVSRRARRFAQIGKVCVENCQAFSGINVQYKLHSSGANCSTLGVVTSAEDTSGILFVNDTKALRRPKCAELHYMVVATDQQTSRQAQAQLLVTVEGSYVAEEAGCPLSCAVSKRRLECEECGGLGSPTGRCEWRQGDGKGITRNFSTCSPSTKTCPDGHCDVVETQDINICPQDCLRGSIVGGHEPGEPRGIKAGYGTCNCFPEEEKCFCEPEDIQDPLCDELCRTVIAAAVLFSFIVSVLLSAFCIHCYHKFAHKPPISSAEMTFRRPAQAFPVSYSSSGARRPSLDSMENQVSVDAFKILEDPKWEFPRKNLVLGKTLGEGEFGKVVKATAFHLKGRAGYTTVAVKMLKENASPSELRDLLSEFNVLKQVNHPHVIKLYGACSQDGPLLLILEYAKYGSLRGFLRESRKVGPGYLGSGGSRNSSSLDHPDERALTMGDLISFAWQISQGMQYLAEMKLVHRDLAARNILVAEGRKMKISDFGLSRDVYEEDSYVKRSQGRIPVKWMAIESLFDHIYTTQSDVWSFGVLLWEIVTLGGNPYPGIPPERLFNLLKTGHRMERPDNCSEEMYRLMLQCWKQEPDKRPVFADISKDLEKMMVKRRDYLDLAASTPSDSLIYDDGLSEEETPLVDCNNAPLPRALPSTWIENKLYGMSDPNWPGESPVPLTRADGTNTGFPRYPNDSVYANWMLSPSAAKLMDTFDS

[9] = test system: Proto-oncogene tyrosine-protein kinase receptor Ret (Homo sapiens), P07949 [V804L]; conditions: at 1 µM
[10] = test system: Proto-oncogene tyrosine-protein kinase receptor Ret (Homo sapiens), P07949 [Y791F]; conditions: at 0.1 µM
Proto-oncogene tyrosine-protein kinase receptor Ret (Homo sapiens), P07949 [Y791F], sequence (P07949 whole entry Y791F): as the sequence (P07949 whole entry V804L) above, with Y791F, L804V counted along it

[11] = test system: Proto-oncogene tyrosine-protein kinase receptor Ret (Homo sapiens), P07949 [Y791F]; conditions: at 1 µM
[12] = target: Macrophage-stimulating protein receptor (Homo sapiens) (UniProt Q04912); conditions: at 0.1 µM
Macrophage-stimulating protein receptor (Homo sapiens), sequence (Q04912 25-304 limits assumed): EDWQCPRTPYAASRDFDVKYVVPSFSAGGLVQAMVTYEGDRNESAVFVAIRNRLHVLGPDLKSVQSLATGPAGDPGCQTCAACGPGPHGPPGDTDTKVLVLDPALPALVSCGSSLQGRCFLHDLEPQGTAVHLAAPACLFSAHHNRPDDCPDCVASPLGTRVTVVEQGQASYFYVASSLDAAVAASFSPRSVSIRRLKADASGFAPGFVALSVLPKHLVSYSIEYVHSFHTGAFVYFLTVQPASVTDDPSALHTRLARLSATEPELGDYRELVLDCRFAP
Macrophage-stimulating protein receptor (Homo sapiens), sequence (Q04912 310-1400 limits assumed): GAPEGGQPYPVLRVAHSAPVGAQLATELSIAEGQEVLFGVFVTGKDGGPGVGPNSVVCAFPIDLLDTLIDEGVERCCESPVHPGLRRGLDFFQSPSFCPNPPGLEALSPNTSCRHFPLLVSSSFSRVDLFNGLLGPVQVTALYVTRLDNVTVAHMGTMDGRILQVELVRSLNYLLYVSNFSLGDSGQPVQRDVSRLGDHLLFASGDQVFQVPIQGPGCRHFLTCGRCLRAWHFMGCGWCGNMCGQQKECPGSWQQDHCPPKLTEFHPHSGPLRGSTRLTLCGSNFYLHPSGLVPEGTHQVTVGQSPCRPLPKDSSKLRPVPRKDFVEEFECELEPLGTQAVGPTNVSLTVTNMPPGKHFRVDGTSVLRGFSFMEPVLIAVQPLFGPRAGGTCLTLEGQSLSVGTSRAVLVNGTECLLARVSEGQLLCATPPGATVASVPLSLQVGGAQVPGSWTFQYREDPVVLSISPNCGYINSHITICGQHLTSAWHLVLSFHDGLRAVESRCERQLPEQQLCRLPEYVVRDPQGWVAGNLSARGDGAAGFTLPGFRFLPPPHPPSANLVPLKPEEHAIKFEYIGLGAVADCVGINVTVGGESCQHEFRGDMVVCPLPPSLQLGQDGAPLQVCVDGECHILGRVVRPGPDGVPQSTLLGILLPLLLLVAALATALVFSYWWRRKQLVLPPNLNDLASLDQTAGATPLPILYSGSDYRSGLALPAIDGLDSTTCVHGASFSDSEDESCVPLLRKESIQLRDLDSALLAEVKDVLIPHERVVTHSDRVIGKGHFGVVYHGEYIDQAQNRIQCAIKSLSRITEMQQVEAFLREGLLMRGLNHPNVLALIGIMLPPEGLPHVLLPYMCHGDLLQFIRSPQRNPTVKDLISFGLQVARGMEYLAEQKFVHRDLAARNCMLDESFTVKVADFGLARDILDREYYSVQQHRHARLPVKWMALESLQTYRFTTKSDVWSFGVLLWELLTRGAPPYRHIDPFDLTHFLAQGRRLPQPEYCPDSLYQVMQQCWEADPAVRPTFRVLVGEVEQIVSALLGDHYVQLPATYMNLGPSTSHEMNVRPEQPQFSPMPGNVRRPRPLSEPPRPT

[13] = target: Macrophage-stimulating protein receptor (Homo sapiens) (UniProt Q04912); conditions: at 1 µM
[14] = target: Proto-oncogene tyrosine-protein kinase ROS (Homo sapiens) (UniProt P08922); conditions: at 0.1 µM
[15] = target: Proto-oncogene tyrosine-protein kinase ROS (Homo sapiens) (UniProt P08922); conditions: at 1 µM
[16] = target: Proto-oncogene tyrosine-protein kinase Src (Homo sapiens) (UniProt P12931); conditions: at 0.1 µM
Proto-oncogene tyrosine-protein kinase Src (Homo sapiens), sequence (P12931 2-536 limits assumed): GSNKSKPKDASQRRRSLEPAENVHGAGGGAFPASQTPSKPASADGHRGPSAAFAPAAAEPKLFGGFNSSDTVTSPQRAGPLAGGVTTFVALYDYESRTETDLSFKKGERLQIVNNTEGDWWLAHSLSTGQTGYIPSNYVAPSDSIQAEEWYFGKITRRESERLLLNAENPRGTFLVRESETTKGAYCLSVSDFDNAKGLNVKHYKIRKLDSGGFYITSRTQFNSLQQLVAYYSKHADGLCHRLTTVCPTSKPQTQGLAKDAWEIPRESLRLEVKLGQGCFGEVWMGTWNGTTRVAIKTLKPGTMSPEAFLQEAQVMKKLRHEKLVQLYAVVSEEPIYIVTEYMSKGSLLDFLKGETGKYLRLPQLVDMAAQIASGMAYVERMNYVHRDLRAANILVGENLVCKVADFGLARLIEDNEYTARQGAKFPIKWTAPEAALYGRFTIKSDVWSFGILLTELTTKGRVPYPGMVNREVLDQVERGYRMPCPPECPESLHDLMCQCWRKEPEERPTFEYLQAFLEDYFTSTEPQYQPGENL

[17] = target: Proto-oncogene tyrosine-protein kinase Src (Homo sapiens) (UniProt P12931); conditions: at 1 µM
[18] = target: Tyrosine-protein kinase Srms (Homo sapiens) (UniProt Q9H3Y6); conditions: at 0.1 µM
Tyrosine-protein kinase Srms (Homo sapiens), sequence (Q9H3Y6 whole entry): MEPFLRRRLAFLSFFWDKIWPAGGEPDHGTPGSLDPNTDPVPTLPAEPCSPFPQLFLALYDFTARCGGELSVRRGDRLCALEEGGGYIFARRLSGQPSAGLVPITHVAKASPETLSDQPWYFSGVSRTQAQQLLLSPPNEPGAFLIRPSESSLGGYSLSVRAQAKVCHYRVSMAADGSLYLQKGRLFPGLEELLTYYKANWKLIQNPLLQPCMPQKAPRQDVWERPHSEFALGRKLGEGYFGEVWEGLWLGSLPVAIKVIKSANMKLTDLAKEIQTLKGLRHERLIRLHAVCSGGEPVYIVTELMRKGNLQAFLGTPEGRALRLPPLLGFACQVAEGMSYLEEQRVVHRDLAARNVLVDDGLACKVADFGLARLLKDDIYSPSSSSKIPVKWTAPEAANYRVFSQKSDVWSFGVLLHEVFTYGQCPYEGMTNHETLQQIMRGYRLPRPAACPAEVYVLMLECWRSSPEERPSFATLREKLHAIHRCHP

[19] = target: Tyrosine-protein kinase Srms (Homo sapiens) (UniProt Q9H3Y6); conditions: at 1 µM
[20] = target: Tyrosine-protein kinase SYK (Homo sapiens) (UniProt P43405); conditions: at 0.1 µM;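 note: reported percentages are mean inhibition values for SYK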

Tyrosine-protein kinase FRK (Homo sapiens), sequence (P42685 whole entry): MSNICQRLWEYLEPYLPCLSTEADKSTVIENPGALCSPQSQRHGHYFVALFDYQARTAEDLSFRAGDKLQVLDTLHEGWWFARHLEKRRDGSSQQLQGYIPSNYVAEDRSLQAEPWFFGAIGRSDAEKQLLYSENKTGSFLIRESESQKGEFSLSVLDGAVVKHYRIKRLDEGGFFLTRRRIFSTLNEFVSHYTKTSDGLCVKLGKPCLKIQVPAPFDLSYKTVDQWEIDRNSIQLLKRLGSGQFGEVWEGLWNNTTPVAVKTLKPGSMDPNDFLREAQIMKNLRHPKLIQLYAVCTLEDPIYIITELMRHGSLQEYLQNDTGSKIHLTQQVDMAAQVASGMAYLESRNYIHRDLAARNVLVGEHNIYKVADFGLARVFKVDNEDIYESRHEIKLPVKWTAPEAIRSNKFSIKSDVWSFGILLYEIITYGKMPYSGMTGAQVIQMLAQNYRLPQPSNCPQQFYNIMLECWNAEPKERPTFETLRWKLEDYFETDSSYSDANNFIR

| Structure (SMILES) | inhibition [1] | inhibition [2] | inhibition [3] | inhibition [4] | inhibition [5] | inhibition [6] | inhibition [7] | inhibition [8] | inhibition [9] | inhibition [10] | inhibition [11] | inhibition [12] | inhibition [13] | inhibition [14] | inhibition [15] | inhibition [16] [%] | inhibition [17] | inhibition [18] | inhibition [19] | inhibition [20] |
| --- | --- | --- | --- | --- | --- | --- | --- | --- | --- | --- | --- | --- | --- | --- | --- | --- | --- | --- | --- | --- |
| COC(=O)Nc1nc2ccc(Oc3ccc(NC(=O)Nc4cc(C(F)(F)F)ccc4F)cc3)cc2s1 | 55.9% | 0.62% | 4.14% | 1.98% | 6.74% | 86.7% | 88.4% | 67.3% | 84.6% | 78.9% | 83.2% | 1.92% | 1.28% | 1.61% | 7.35% | 0.46 | 26.9% | 0.28% | -0.86% | 0.09% |
| NS(=O)(=O)c1ccc(N/N=C2\C(=O)Nc3cccc(CCc4ccncc4)c32)cc1 | 58.5% | -0.74% | -0.31% | 4.23% | 20.1% | 21.6% | 43.4% | 38.5% | 43.6% | 18.8% | 29.1% | -0.73% | 5.76% | 3% | 9.09% | 3.83 | 9.5% | 1.9% | 1.2% | 0.03% |
| FC(F)(F)CNc1nccc(-c2cnn3ncccc23)n1 | 3.09% | 1.82% | 1.72% | -0.29% | 2.94% | 3.97% | 2.84% | 1.22% | 3.68% | 1.04% | 2.92% | 1.76% | -1.8% | -0.19% | 2.27% | 3.96 | 3.98% | -5.51% | -3.04% | -0.18% |
| CC1=C(C(=O)Nc2ccc3[nH]nc(C)c3c2)C(c2ccc(C(F)(F)F)cc2)CC(=O)N1 (stereo not given) | 12.2% | 1.26% | 6.47% | 10.8% | 5.14% | 7.82% | 44.2% | 12.2% | 42.2% | 10.5% | 38.1% | 5.1% | 23.9% | 4.15% | 17.6% | 1.6 | 22.7% | 0.76% | -1.98% | -4.6% |
| CC(C)c1ccc(-c2cc(-c3c[nH]nc3-c3ccccn3)ccn2)cc1 | 11.4% | -0.8% | -0.88% | 1.78% | 3.36% | 2.14% | 5.62% | 3.27% | 2.58% | 5.08% | 4.31% | -5.99% | 3.62% | 2.06% | 1.81% | 1.53 | 0.23% | 0.28% | -0.57% | 2.53% |
| O=C(O[C@H]1CN[C@H](C#Cc2cc3ncnc(Nc4ccc(OCc5cccc(F)c5)c(Cl)c4)c3s2)C1)N1CCOCC1 | 5.35% | 3.74% | 2.3% | 12.3% | 16.8% | 2% | 10.6% | 2.92% | 6.95% | 4.36% | 7.29% | 1.25% | 12.9% | 6.55% | 8.8% | -0.25 | 11.3% | -2.71% | -2.76% | -7% |
| CN(C)CCNC(=O)Nc1ccc(N(C)c2ccnc(Nc3ccc(CS(C)(=O)=O)cc3)n2)cc1 | 66.8% | 0.22% | 0.97% | 18.4% | 58.6% | 7.81% | 14.9% | 4.98% | 13.9% | 9.9% | 23.3% | 3.87% | 7.76% | 15.3% | 78% | 4.55 | 14.4% | -2.02% | -0.56% | -4.06% |
| O=C(O[C@H]1CN[C@H](C#Cc2cc3ncnc(Nc4ccc5c(ccn5Cc5cc(F)ccc5F)c4)c3s2)C1)N1CCOCC1 | 7.68% | 3.08% | 2.35% | 13.2% | 5.45% | 2.76% | 4.91% | 2.75% | 4.26% | 1.9% | 19.6% | -0.04% | 7.89% | 5.19% | 6.27% | 0.52 | 8.86% | -2.61% | -3.38% | -0.55% |
| CN1CCN(Cc2ccc(-c3cc4ncnc(Nc5ccc(OCc6cccc(F)c6)c(Cl)c5)c4s3)o2)CC1 | 6.41% and 13% | 2.16% and 3.11% | 3.13% and 4.91% | 8.63% and 10.6% | 8.03% and 19.6% | 6.83% and 5.69% | 13.4% and 14.8% | 3.67% and 4.61% | 5.81% and 10.9% | 4.88% and 3.59% | 11.4% and 17.4% | 3.2% and 3.55% | 10.2% and 6.54% | 3.07% and 6.46% | 6.26% and 12.4% | 4.74 | 13.4% and 18.3% | -1.16% and -1.22% | 0.02% and -0.37% | 0.19% and -1.76% |
